From PubChem
Rows were chosen to be rich in hits. Some 7.3% of all compounds tested hit in one or more screens of this group.
HCMV inh = blocks human cytomegalovirus replication; HFF cells, HCMV-luciferase reporter, 72 h; hits give low values; activity change, negative = inhibition, % at 57.5 µM; actives 4.5% (n = 410,000); in the data active means activity change below about -60%; inconclusive means no clear call, values can overlap the other calls; inactive means above about -39%
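After 16 h attachment at 37C, HFF cells received test compound and HCMV-luciferase (1 PFU/cell); reporter luminescence read 72 h later, data normalized against buffer-only and known inhibitor Salinomycin.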
VACV mCherry inh = vaccinia inhibition (mCherry reporter). Potency, µM (top dose mostly 36.5 µM), usual class: inhibitors. Vaccinia virus mCherry reporter infection, fluorescence. actives 0.63% (n = 310,000); calls by dose curve; tested in A549 cells; further: nearly all actives have a fitted effect of over 35% in size
HCV inhibitor = blocks hepatitis C virus; Huh7.5.1 HCVcc-Cre infection, luciferase reporter, 44 h; Potency, µM (titrated, usually from 41.8 µM), usual class: inhibitors; actives 3.4% (n = 340,000); AID 651820; active means well fitted inhibition curve with a large enough effect; inconclusive means small, poorly fitted or top-dose-only effect, or another doubt; inactive means no such curve, though single readings can be large or run the other way
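Infectious HCV cell culture screen: compound-treated cells (1,000/well, pre-plated 4 h) are infected with HCVcc-Cre at roughly 0.5 moi and grown 44 h. Infection is quantified by luciferase signal after 15 min substrate incubation at room temperature.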
FMDV inh = antivirals against foot and mouth disease virus | FMDV antiviral cell-based qHTS | Potency, µM (highest dose often 57.9 µM), usual class: inhibitors | actives 1.2% (n = 410,000); calls by dose curve; tested in HEK293T cells; further: read-out not given here; nearly all actives have a fitted effect of over 45% in size
VACV Venus inh = inhibitors of vaccinia virus (Venus reporter); actives 0.46% (n = 330,000); Vaccinia virus Venus reporter expression, fluorescence; Potency, µM (doses to about 36.5 µM), usual class: inhibitors; calls by dose curve; tested in A549 cells; further: nearly all actives have a fitted effect of over 30% in size
A number is an active result; - = inactive; ? = inconclusive; . = no result shown; [ ] = another dose, or the depositor's remark.

SMILES	HCMV inh	VACV mCherry inh	HCV inhibitor	FMDV inh	VACV Venus inh
COc1ccc(C2CC(c3ccc(Br)cc3)=NN2C(=O)CN2CCCC2)cc1 (configuration not stated)	-	-[7.34 µM]	10µM	-	-[7.34 µM]
COCCn1c(=NC(=O)c2ccc(S(=O)(=O)N3CCc4ccccc4C3)cc2)sc2cc(S(N)(=O)=O)ccc21	-	-	-	-	-
CCCS(=O)(=O)NCCc1cc2c(OC)ccc(OC)c2[nH]c1=O	-77	-	-	-	-
COc1cc2cnc(-c3ccccc3)c(-c3ccc([N+](=O)[O-])cc3)c2cc1OC	-	-	-	-	-
Cc1ccc(S(=O)(=O)N2CCOCC2)cc1NC(=O)COC(=O)Cc1ccccc1	-	-	-	-	-
CCCc1c(C(=O)N/N=C(\C)c2ccccn2)nnn1-c1nonc1N	-98	0.89µM	.	-	?
Cc1cccc(C)c1NC(=O)C1(C)CSCC(=O)N1CCCN1CCOCC1 (configuration not stated)	-	-	.	-	-
CCOc1ccc(OCCC(=O)OCC(=O)NCCc2ccc(S(N)(=O)=O)cc2)cc1	-73	.	-	-	.
Cc1cc(C)cc(NC(=O)C2CCCN2S(=O)(=O)c2ccc3nc(-c4ccccc4)[nH]c3c2)c1 (configuration not stated)	-	-	.	-	-
Cc1ccc(C(=O)N2CCN(C34CC5CC(CC(C5)C3)C4)CC2)o1	-82	.	-	-	.
O=C(c1ccc([N+](=O)[O-])s1)N1CCN(c2ccccn2)CC1	-61	?	?	-	?
CCn1c2ccccc2c2cc(NC(=O)c3cc(C)on3)ccc21	-	-	14µM	-	?
Cc1cc(C)n(CC(O)COc2ccc(Cl)cc2Cl)n1 (configuration not stated)	-	-	-	-	-
COC(=O)Cn1c(=NC(=O)c2cc(-c3cccs3)nc3ccccc23)sc2cc(S(N)(=O)=O)ccc21	-	?	?	-	?
O=C1c2ccccc2CCC1CNCCc1ccc(O)cc1 (configuration not stated)	.	-	.	-	-
COc1cc2ncnc(NCc3ccc(Cl)cc3)c2cc1OC	-78	.	-	-	.
CCCN1CNc2c(c(=O)[nH]c(=S)n2CCc2ccccn2)C1	.	-	.	.	-
Cc1cnc(C)c(Nc2nc(C(N)Cc3ccccc3)cs2)n1 (configuration not stated)	-	-	.	-	-
Cc1ccc(C(=O)NC(=S)Nc2ccc(N3CCN(C(=O)c4ccco4)CC3)cc2)cc1	?	-	11µM	?	-
COc1ccc(NC(=O)C2CCCN2C(=O)NC2CCCCC2)c(OC)c1 (configuration not stated)	-	-	-	-	-
CCC(CO)Oc1cc(NCc2ccc(C(C)(C)C)cc2)c2ncn(C(C)C)c2c1 (configuration not stated)	-	12.6µM	7.94µM	-	?
O=[N+]([O-])c1ccccc1S(=O)(=O)N1CCSCC1	-	.	-	-	.
COc1cccc(NC(=O)C2CCN(S(=O)(=O)c3cc(-c4noc(C)n4)ccc3C)CC2)c1	-72.4	?	.	?	?
CCc1sc(-c2cc3cccc(OC)c3oc2=O)nc1-c1ccccc1	.	-	.	.	-
Cc1nn(C2CCS(=O)(=O)C2)c(Cl)c1/C=C/C(=O)OCC(=O)c1c[nH]c2ccccc12 (configuration not stated)	-	-	22µM	?	-
SMILES	HCMV inh	VACV mCherry inh	HCV inhibitor	FMDV inh	VACV Venus inh
CC(C)(C)OC(=O)CNC(=O)c1[nH]cnc1C(=O)NCCCCCNC(=O)OC(C)(C)C	-	?	?	15.8µM	-
COc1ccc(S(=O)(=O)Nc2ccc3c(c2)n(C)c(=O)n3C)cc1OC	-	-	3.2µM	-	-
CCCc1cc(=O)oc2cc(OCC(=O)Nc3cc(C)on3)ccc12	-	-	-	-	-
CC1(C)Cc2c(C#N)c(NCc3ccco3)nc(-c3ccco3)c2CO1	-	.	-	-	-
COCC(=O)N1CCC2(CCCN(Cc3nccs3)C2)CC1	.	.	.	-	.
c1ccc2c(c1)CCN(c1nc3cc4c(cc3s1)OCCO4)C2	-90	.	?	7.9µM	.
Cc1ccc(NC2(c3nnnn3-c3c(C)cccc3C)CCCCC2)cc1	-74	-	?	-	-
Nc1ncnc2c1c(-c1ccc(Oc3ccccc3)cc1)cn2C1CCCC1	-64	-	?	?	?
CC1CCc2onc(C(=O)N3CCN(c4cccc(Cl)c4)CC3)c2C1 (configuration not stated)	-60.4	-	.	-	-
O=C(CSc1nncc(=O)[nH]1)NC1CCCCC1	-	-	-	-	-
CCCNC(=O)C1(C)CCN(C(=O)c2ccccc2F)C1 (configuration not stated)	-	-	.	-	-
